Holding throughout (experiment): NCI-60 one-dose screen, 48 h (100 = growth as untreated, 0 = no growth, -100 = all killed)
What all share (conditions): 10 µM unless noted

In experiment [1] the test system is SR leukemia.
The test system of experiment [2] is RPMI-8226 leukemia.
In experiment [3] the test system is OVCAR-8 ovarian.
The test system of experiment [4] is OVCAR-5 ovarian.
Experiment [5] relates to OVCAR-4 ovarian.
Experiment [6] concerns SK-OV-3 ovarian.
Experiment [7] has as its system IGROV1 ovarian.
The test system of experiment [8] is OVCAR-3 ovarian.
Experiment [9] relates to HS 578T breast.
The subject of experiment [10] is NCI/ADR-RES ovarian.
Experiment [11] has as its system T-47D breast.
In experiment [12] the test system is BT-549 breast.
Experiment [13] deals with MDA-MB-435 melanoma.
Experiment [14] has as its system SW-620 colon.
In experiment [15] the test system is MCF7 breast.
Experiment [16] concerns HCT-116 colon.
The subject of experiment [17] is HCC-2998 colon.
In experiment [18] the test system is KM12 colon.

The panel holds about 83,000 compounds, 20% with a hit somewhere; the sample as a whole holds those more often.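 Negative percent growth values reflect cell death: -40 means 40% of the cells present at the start died, and -100 means all died.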 Values without a mark were called inactive. Active and inactive are the calls of the source. Rule for the calls: active = growth percent below 10; inactive = the rest.

`O=C(C1=Cc2cc3ccccc3n2Cc2cnnn21)c1ccc(F)cc1`: the growth in [1] was 87.6%; in [2] it was 92.4%; in experiment [3] it was 99.4%; in [4], 115%; in experiment [5], 95%; in experiment [6] it was 94.6%. Moreover, the growth in experiment [7] was 90%; in experiment [8] it was 104%; in experiment [9] it was 90.8%; in experiment [10] it was 101%; in [11] it was 95%; in experiment [12] it was 94.9%. The growth is 97.5% in experiment [13]; 108% in experiment [14]; 94% in experiment [15]; 97.9% in [16]; 110% in experiment [17]; 90.8% in experiment [18].

In the case of `COc1ccc2c(c1)oc1c(C)c3c(c(C)c12)C(=O)N(CCOS(C)(=O)=O)C3=O`, the growth is 65.8% in experiment [1]; 94% in experiment [2]; 103% in experiment [3]; 91.6% in experiment [4]; 100% in experiment [5]; 120% in experiment [6]. Besides, the growth in [7] is 88.4%; in experiment [8], 118%; in experiment [9], 109%; in experiment [10] it was 97.7%; in experiment [11], 103%; in experiment [12] it was 90%. Further, the growth in experiment [13] is 94.9%; in [14], 94.2%; in experiment [15], 73.7%; in [16], 94.1%; in experiment [17], 100%; in [18], 107%.

As to `COc1cc(-c2cc(-c3ccc(Nc4nc(Nc5ccc(Cl)cc5)nc(Nc5ccc(Cl)cc5)n4)cc3)no2)cc(OC)c1OC`, the growth was 15.7% in [1]; 7.63% (active) in experiment [2]; 76.4% in [3]; 77.8% in [4]; 78.8% in experiment [5]; 90.7% in experiment [6]. Further, the growth in experiment [7] is 71%; in experiment [8], 86%; in [9], 62.9%; in experiment [10] it was 80.4%; in experiment [11] it was 45.9%; in [12], 88.6%. Further, the growth is 71.5% in experiment [13]; 89.1% in [14]; 49.4% in experiment [15]; 66.2% in [16]; 61.3% in experiment [17]; 83.8% in experiment [18].

Take `O=C(/C=C/c1ccccc1)N(C1CCCCC1)C1CCCCC1`: the growth in experiment [1] is 83.8%; in experiment [2], 51.8%; in experiment [3], 95%; in [4] it was 106%; in experiment [5], 84%; in experiment [6] it was 117%. Besides, the growth in experiment [7] was 116%; in [8], 89.6%; in [9], 90.8%; in experiment [10], 74.5%; in experiment [11], 69.2%; in experiment [12], 77.3%. The growth in experiment [13] was 99%; in experiment [14], 92.4%; in experiment [15], 88.4%; in [16], 57.6%; in experiment [17], 92.4%; in experiment [18] it was 95.1%.

With `CN1CCN(Cc2ccc(NC(=O)c3cncc(C#Cc4cnc(N)cc4C#N)c3)cc2C(F)(F)F)CC1`, the growth in [1] is 1.8% (active); in [2], 12.7%; in experiment [3], 22.6%; in experiment [4], 15.8%; in experiment [5], 23.2%; in experiment [6], -14.6% (active). Further, the growth in [7] was 1.46% (active); in experiment [8], 28.4%; in experiment [9] it was -8.07% (active); in experiment [10], 66.3%; in [11], 24.7%; in [12], 37.5%. In addition, the growth in experiment [13] was 2.03% (active); in [14], -2.02% (active); in experiment [15], 18.7%; in [16] it was 1.47% (active); in [17], 22.5%; in experiment [18], 5.45% (active).

For the molecule `N=C(N)c1ccc(-c2ccc(-c3cc(Cl)cc(Cl)c3)s2)s1`, the growth is -29.4% (active) in experiment [1]; -26% (active) in experiment [2]; -34.6% (active) in experiment [3]; 3.07% (active) in [4]; -58% (active) in experiment [5]; 88.7% in [6]. In addition, the growth in [7] is -26.7% (active); in [8], -76.2% (active); in experiment [9] it was 87.6%; in experiment [10] it was -21.4% (active); in experiment [11], -50% (active); in [12], 87.8%. Besides, the growth in experiment [13] is -69.7% (active); in experiment [14], -39.8% (active); in experiment [15] it was -64.2% (active); in [16] it was -52.5% (active); in experiment [17], -59.9% (active); in experiment [18], -58.6% (active).

For `CC/C(=C(\c1ccc(Cl)cc1)c1ccc(OCCN2CCCCC2)cc1)c1ccc(O)cc1`, the growth in experiment [1] is -11.2% (active); in experiment [2] it was 1.63% (active); in [3], 62.6%; in experiment [4], 70.4%; in experiment [5] it was 36.7%; in [6] it was 68.1%. In addition, the growth in experiment [7] is 66.8%; in experiment [8], 40.4%; in experiment [9], 46.5%; in experiment [10], 53.3%; in experiment [11], 4.66% (active); in experiment [12] it was 58.3%. Besides, the growth is 2.07% (active) in [13]; -35.7% (active) in experiment [14]; 3.41% (active) in experiment [15]; -56.5% (active) in experiment [16]; 37.5% in experiment [17]; 17.5% in experiment [18].

On to `CC[C@H](Nc1nc(N)nc(C)c1C#N)c1nc2cccc(CN(C)c3ncc(C(=O)NO)cn3)c2c(=O)n1-c1ccccc1`, for which the growth was 14.1% in experiment [1]; 4.89% (active) in experiment [2]; 4.22% (active) in experiment [3]; 3.2% (active) in experiment [4]; 31.4% in [5]; -19.4% (active) in [6]. The growth in [7] was -36.2% (active); in [8], 5.16% (active); in experiment [9], 8.03% (active); in experiment [10], 73.3%; in experiment [11], -23.1% (active); in [12] it was 34.6%. The growth in experiment [13] was -3.69% (active); in [14], 3.51% (active); in experiment [15] it was 10.8%; in experiment [16] it was -19.7% (active); in experiment [17], -7.29% (active); in experiment [18], 16.4%.

For the origin of these results see PubChem BioAssay (NCI).
